“And” between values parts separate entries of the source, which are not always exact repeats. Equal values may be shown once. For some of these results: Results with a measured potency or affinity are listed apart. Some structures have more than one record in an assay (separate samples or runs), and their calls can disagree. The source made the active and inactive calls. Unless noted, how the calls were made is not given here.
Key:
[1] = antimalarial activity against Dd2 strain (AID 2302;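 active means growth inhibition above 50% at the single 2 µM test dose, taken to imply half-maximal potency below 2 µM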;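 further: 0% = DMSO untreated growth and 100% = chloroquine plus artemisinin killed control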); conditions: P. falciparum Dd2 in RBCs, LDH growth readout, 72 h; at 2 µM; stronger effect = higher value
[2] = human hepatoma cell viability loss – ATP luminescence, cytotoxicity control for P. falciparum antimalarial project, primary screen (AID 2303;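 active means inhibition above 50%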;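 further: 0% = DMSO wells and 100% = digitonin-killed cells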); conditions: HepG2 viability, 24-48 h, at 10 µM, stronger effect = higher value
[3] = target: L-lactate dehydrogenase (Plasmodium falciparum (isolate CDC / Honduras)) (UniProt Q27743); experiment: PfLDH activity inhibition – cell lysate, 3D7 strain, counter-screen for P. falciparum growth inhibition project (AID 2304);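 further: 0% = vehicle and 100% = reference inhibitor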; conditions: P. falciparum 3D7 crude extract, LDH APAD/NBT absorbance; at 2 µM; stronger effect = higher value
[4] = inhibition of 3D7 malaria parasite growth – strain 3D7 (AID 2306);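 further: 0% = DMSO wells and 100% = chloroquine plus artemisinin control wells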; conditions: P. falciparum 3D7 erythrocytic growth, LDH absorbance, 72 h; at 2 µM; stronger effect = higher value
[5] = target: Calcium-dependent protein kinase 1 (Plasmodium falciparum (isolate 3D7)) (UniProt P62344); experiment: PfCDPK1 kinase inhibitors, biochemical, TCAMS library (AID 1159585; cut-off not given, nearly all actives have IC50 up to about 0.98 µM;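 further: inhibitors leave more ATP so luminescence rises with inhibition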); conditions: recombinant PfCDPK1, Kinase-Glo ATP depletion luminescence
[6] = target: Plasmodium falciparum protein kinase 6 (PK6, PF3D7_1337100) (UniProt Q8IDW1); experiment: PfPK6 kinase inhibitors, biochemical, TCAMS library (AID 1159586); conditions: recombinant PfPK6, Kinase-Glo ATP depletion luminescence
[7] = target: Protein kinase 7 (PK7), Plasmodium falciparum 3D7 (PF3D7_0213400) (UniProt Q7YTF7); experiment: inhibition of Plasmodium PK7 catalytic activity – biochemical, TCAMS antimalarial set, Kinase-Glo luminescence (AID 1159587); conditions: recombinant PfPK7, Kinase-Glo ATP depletion luminescence
[8] = target: Calcium-dependent protein kinase 4 (Plasmodium falciparum (isolate 3D7)) (UniProt Q8IBS5); experiment: PfCDPK4 kinase inhibitors, biochemical, TCAMS library (AID 1159588; cut-off not given, nearly all actives have IC50 up to about 0.91 µM); conditions: recombinant PfCDPK4, Kinase-Glo ATP depletion luminescence
Calcium-dependent protein kinase 4 (Plasmodium falciparum (isolate 3D7)), sequence (Q8IBS5 whole entry, looked up): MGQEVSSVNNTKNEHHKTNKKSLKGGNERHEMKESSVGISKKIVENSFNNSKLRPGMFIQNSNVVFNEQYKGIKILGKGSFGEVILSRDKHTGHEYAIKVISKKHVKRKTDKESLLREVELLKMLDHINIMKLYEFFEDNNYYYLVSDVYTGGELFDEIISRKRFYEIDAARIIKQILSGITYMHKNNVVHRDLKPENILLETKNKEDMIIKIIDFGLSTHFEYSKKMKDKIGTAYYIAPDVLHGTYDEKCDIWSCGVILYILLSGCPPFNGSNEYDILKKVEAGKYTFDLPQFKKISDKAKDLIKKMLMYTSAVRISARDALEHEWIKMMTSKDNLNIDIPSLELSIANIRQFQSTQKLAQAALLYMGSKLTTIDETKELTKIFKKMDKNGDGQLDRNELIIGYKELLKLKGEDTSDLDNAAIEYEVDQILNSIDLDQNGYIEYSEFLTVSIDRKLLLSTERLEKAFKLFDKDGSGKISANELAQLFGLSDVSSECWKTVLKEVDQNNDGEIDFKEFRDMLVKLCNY

Plasmodium falciparum protein kinase 6 (PK6, PF3D7_1337100), sequence (Q8IDW1 1-305): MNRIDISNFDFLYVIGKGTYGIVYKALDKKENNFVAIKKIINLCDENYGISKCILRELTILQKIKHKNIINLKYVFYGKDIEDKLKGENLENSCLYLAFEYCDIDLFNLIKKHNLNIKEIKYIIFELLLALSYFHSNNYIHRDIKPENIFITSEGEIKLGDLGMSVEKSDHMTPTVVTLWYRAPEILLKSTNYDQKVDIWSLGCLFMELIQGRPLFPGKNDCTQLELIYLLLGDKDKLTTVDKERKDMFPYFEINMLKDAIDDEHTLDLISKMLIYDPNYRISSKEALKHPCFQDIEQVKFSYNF
Calcium-dependent protein kinase 1 (Plasmodium falciparum (isolate 3D7)), sequence (P62344 whole entry, looked up): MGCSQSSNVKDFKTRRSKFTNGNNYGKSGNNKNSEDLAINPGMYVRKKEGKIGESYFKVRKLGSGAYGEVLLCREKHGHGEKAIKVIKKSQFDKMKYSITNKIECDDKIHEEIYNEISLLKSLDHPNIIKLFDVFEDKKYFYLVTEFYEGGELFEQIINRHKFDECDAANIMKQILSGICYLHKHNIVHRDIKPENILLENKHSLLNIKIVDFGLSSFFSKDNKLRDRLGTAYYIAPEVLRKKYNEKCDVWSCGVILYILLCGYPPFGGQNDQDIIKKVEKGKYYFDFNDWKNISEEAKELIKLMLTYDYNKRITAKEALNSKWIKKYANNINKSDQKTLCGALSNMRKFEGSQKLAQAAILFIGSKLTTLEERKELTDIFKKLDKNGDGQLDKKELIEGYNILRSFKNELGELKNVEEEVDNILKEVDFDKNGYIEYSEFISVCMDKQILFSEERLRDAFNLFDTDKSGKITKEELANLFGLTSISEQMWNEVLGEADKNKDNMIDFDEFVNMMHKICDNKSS
L-lactate dehydrogenase (Plasmodium falciparum (isolate CDC / Honduras)), sequence (Q27743 whole entry, looked up): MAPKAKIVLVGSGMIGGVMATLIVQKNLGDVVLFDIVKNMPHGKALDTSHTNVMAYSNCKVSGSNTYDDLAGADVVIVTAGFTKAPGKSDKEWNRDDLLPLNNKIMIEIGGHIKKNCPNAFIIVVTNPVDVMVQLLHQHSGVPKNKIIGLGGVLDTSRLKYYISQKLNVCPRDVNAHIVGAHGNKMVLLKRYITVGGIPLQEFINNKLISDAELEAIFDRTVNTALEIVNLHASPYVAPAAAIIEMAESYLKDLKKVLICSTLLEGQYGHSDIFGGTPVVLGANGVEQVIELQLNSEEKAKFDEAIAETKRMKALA
Protein kinase 7 (PK7), Plasmodium falciparum 3D7 (PF3D7_0213400), sequence (Q7YTF7 1-343): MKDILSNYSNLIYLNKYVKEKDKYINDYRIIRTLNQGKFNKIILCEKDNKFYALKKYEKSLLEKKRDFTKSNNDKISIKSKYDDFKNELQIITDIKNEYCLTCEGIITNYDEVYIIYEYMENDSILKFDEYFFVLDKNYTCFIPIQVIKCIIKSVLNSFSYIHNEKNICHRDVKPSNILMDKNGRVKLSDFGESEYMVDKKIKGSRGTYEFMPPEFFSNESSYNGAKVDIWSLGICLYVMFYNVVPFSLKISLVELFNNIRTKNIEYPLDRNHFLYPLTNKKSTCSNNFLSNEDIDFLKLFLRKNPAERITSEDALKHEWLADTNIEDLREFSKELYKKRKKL

CCCN(CCC)CCOC(=O)C(OCC)(c1ccccc1)c1ccccc1
active: growth inhibition [4] 97%
inactive: growth inhibition [1] 0% | inhibition [2] -2% | inhibition [3] 0% | outcome [5] | outcome [6] | outcome [7] | outcome [8]

COc1cc(C=CC(=O)NC2CCC(CN3CCC(c4c[nH]c5ccccc45)CC3)CC2)cc(OC)c1 (centres undefined)
active: growth inhibition [1] 90% | growth inhibition [4] 101%
inactive: inhibition [2] 38% | inhibition [3] -9% | outcome [5] | outcome [6] | outcome [7] | outcome [8]

CC[C@H]1CN2CCc3cc(OC)c(OC)cc3[C@@H]2C[C@@H]1C[C@H]1NCCc2c1cc(OC)c(OC)c2Br
active: growth inhibition [1] 97% | growth inhibition [4] 99%
inactive: inhibition [2] 45% | inhibition [3] -1% | outcome [5] | outcome [6] | outcome [7] | outcome [8]

O=C(Nc1ccccc1Cl)NC1CCC(CN2CCC(c3c[nH]c4ccccc34)CC2)CC1 (centres undefined)
active: growth inhibition [4] 98% and 101%
inactive: growth inhibition [1] 31% and 34% | inhibition [2] 32% and 37% | inhibition [3] 0% and -2% | outcome [5] | outcome [6] | outcome [7] | outcome [8]

CNC(=O)c1ccc2[nH]cc(C3CCN(CC4CCC(NC(=O)/C=C/c5ccc(Cl)c(Cl)c5)CC4)CC3)c2c1 (centres undefined)
inactive: inhibition [2] -1% | inhibition [3] -7% | outcome [5] | outcome [6] | outcome [7] | outcome [8]
active: growth inhibition [1] 90% | growth inhibition [4] 100%

Cc1cc(C)c(CC(C)NCC(O)c2cccc(C(F)(F)F)c2)c(C)c1 (centres undefined)
active: growth inhibition [1] 99% | growth inhibition [4] 100%
inactive: inhibition [2] 0% | inhibition [3] 5% | outcome [5] | outcome [6] | outcome [7] | outcome [8]

COc1cc(C=CC(=O)N2CCC(CN3CCC(c4c[nH]c5ccccc45)CC3)CC2)ccc1O
inactive: growth inhibition [1] 25% | inhibition [2] 11% | inhibition [3] -3% | outcome [5] | outcome [6] | outcome [7] | outcome [8]
active: growth inhibition [4] 82%

COc1cccc(CC(C)NCC(O)c2cccc(Cl)c2)c1 (centres undefined)
inactive: inhibition [2] 7% | inhibition [3] -1% | outcome [5] | outcome [6] | outcome [7] | outcome [8]
active: growth inhibition [1] 76% | growth inhibition [4] 85%

CCCCc1ccc2[nH]cc(C3=CCN(C)CC3)c2c1Br
active: growth inhibition [1] 94% | growth inhibition [4] 94%
inactive: inhibition [2] 37% | inhibition [3] -5% | outcome [5] | outcome [6] | outcome [7] | outcome [8]

COc1cc(CN2CCN(c3ccnc(N(C)C4CCN(C)CC4)n3)CC2)cc(Cl)c1O
inactive: inhibition [2] 11% | inhibition [3] -5% | outcome [5] | outcome [6] | outcome [7] | outcome [8]
active: growth inhibition [1] 63% | growth inhibition [4] 94%

Cc1ccc2[nH]cc(C3CCN(CC4CCC(NC(=O)/C=C/c5ccc(Cl)c(Cl)c5)CC4)CC3)c2c1 (centres undefined)
46% (inactive) and 86% (active): growth inhibition [1]
active: growth inhibition [4] 101% and 94%
inactive: inhibition [2] 29% and 37% | inhibition [3] -10% and 0% | outcome [5] | outcome [6] | outcome [7] | outcome [8]

C/C=C1\CN2CC[C@H]1C[C@@H]2[C@@H](O)c1ccnc2ccc(O)cc12
active: growth inhibition [4] 98%
inactive: growth inhibition [1] -1% | inhibition [2] -10% | inhibition [3] -4% | outcome [5] | outcome [6] | outcome [7] | outcome [8]

CCOC(=O)CCCN1C(=O)CN=C(c2ccccc2)c2cc(Cl)ccc21
active: inhibition [2] 54% | growth inhibition [4] 97%
inactive: growth inhibition [1] 47% | inhibition [3] -8% | outcome [5] | outcome [6] | outcome [7] | outcome [8]

O=C1c2ccccc2CCC1CCN1CC=C(c2c[nH]c3ccccc23)CC1 (centres undefined)
inactive: inhibition [2] 5% | inhibition [3] 7% | outcome [5] | outcome [6] | outcome [7] | outcome [8]
active: growth inhibition [1] 83% | growth inhibition [4] 89%

CC(C)CNCc1ccc(-c2cccc(CN(C(=O)NC3CCCCC3)C3CCN(Cc4ccccc4)CC3)c2)cc1
inactive: inhibition [2] 20% | inhibition [3] 2% | outcome [5] | outcome [6] | outcome [7] | outcome [8]
active: growth inhibition [1] 88% | growth inhibition [4] 98%

Cc1ccc(CC(C)NCC(O)c2cccc(C(F)(F)F)c2)c(C)c1 (centres undefined)
active: growth inhibition [1] 99% | growth inhibition [4] 99%
inactive: inhibition [2] 3% | inhibition [3] -1% | outcome [5] | outcome [6] | outcome [7] | outcome [8]

CCCCCc1cc(O)c2c(c1)OC(C)(C)CC2C1=CCN(Cc2ccccc2)CC1 (centres undefined)
active: growth inhibition [1] 79% | growth inhibition [4] 99%
inactive: inhibition [2] 15% | inhibition [3] -5% | outcome [5] | outcome [6] | outcome [7] | outcome [8]

C[C@H](Cc1ccc(OCCCCCCOc2ccccc2)cc1)NC[C@@H](O)c1cc(Br)no1
active: growth inhibition [1] 70% | growth inhibition [4] 94%
inactive: inhibition [2] 21% | inhibition [3] 5% | outcome [5] | outcome [6] | outcome [7] | outcome [8]

CC[C@H]1CN2CC[C@H]1C[C@H]2[C@H](O)c1cc(-c2ccc(Cl)c(Cl)c2)nc2ccc(OC)cc12
active: growth inhibition [1] 99% | growth inhibition [4] 98%
inactive: inhibition [2] 17% | inhibition [3] 6% | outcome [5] | outcome [6] | outcome [7] | outcome [8]

Cc1cc(N)nc2ccc(CNCCc3ccccc3Br)cc12
inactive: inhibition [2] 28% | inhibition [3] 7% | outcome [5] | outcome [6] | outcome [7] | outcome [8]
active: growth inhibition [1] 77% | growth inhibition [4] 102%

CS(=O)(=O)Nc1ccc2[nH]cc(C3C[C@H]4CC[C@@H](C3)N4CC3CCC(NC(=O)/C=C/c4ccc(Cl)c(Cl)c4)CC3)c2c1 (some centres undefined)
inactive: inhibition [2] 3% | inhibition [3] 7% | outcome [5] | outcome [6] | outcome [7] | outcome [8]
active: growth inhibition [1] 50% | growth inhibition [4] 101%

O=C(NCc1ccc(S(=O)(=O)N2CCC(CN3CCC(c4c[nH]c5ccccc45)CC3)CC2)s1)c1ccccc1
inactive: growth inhibition [1] 21% | inhibition [2] 32% | inhibition [3] 5% | outcome [5] | outcome [6] | outcome [7] | outcome [8]
active: growth inhibition [4] 92%

COc1ccc(OC)c(C(O)CNC(C)C)c1 (centres undefined)
active: growth inhibition [4] 96%
inactive: growth inhibition [1] -2% | inhibition [2] 3% | inhibition [3] -9% | outcome [5] | outcome [6] | outcome [7] | outcome [8]

CCOC(=O)c1c(CN2CCN(C)CC2)n(Cc2ccccc2)c2cc(Br)c(O)cc12
active: growth inhibition [4] 100%
inactive: growth inhibition [1] 46% | inhibition [2] 11% | inhibition [3] -5% | outcome [5] | outcome [6] | outcome [7] | outcome [8]

Oc1cccc(C2CCCN(Cc3cccc4cc[nH]c34)C2)c1 (centres undefined)
inactive: inhibition [2] 16% | inhibition [3] -2% | outcome [5] | outcome [6] | outcome [7] | outcome [8]
active: growth inhibition [1] 82% | growth inhibition [4] 101%

S=C(NCCc1ccc(Cl)cc1)N1CCC(CN2CCC(c3c[nH]c4ccccc34)CC2)CC1
active: growth inhibition [4] 90%
inactive: growth inhibition [1] 7% | inhibition [2] 31% | inhibition [3] 0% | outcome [5] | outcome [6] | outcome [7] | outcome [8]

COCC(=O)N(Cc1cccc(-c2ccc(CNCCc3ccccc3)cc2)c1)C1CCN(Cc2ccccc2)CC1
active: growth inhibition [4] 93%
inactive: growth inhibition [1] 45% | inhibition [2] 44% | inhibition [3] 4% | outcome [5] | outcome [6] | outcome [7] | outcome [8]

COCCNCc1cccc(-c2ccc(CN(C(=O)Nc3ccccc3)C3CCN(Cc4ccccc4)CC3)cc2)c1
inactive: growth inhibition [1] 45% | inhibition [2] 25% | inhibition [3] -4% | outcome [5] | outcome [6] | outcome [7] | outcome [8]
active: growth inhibition [4] 101%

COc1ccc(OC)c(C=CC(=O)NC2CCC(CN3CCC(c4c[nH]c5ccccc45)CC3)CC2)c1 (centres undefined)
active: growth inhibition [1] 62% | growth inhibition [4] 98%
inactive: inhibition [2] 43% | inhibition [3] -4% | outcome [5] | outcome [6] | outcome [7] | outcome [8]

CN1CC[C@H](N(Cc2ccccc2F)c2ccc(C#N)c(Cl)c2)C1
inactive: inhibition [2] 18% | inhibition [3] -6% | outcome [5] | outcome [6] | outcome [7] | outcome [8]
active: growth inhibition [1] 68% | growth inhibition [4] 88%

Cc1c(C)c2c(c(C)c1O)CC[C@@](C)(C(=O)NC1CCC(CN3CCC(c4c[nH]c5ccccc45)CC3)CC1)O2 (some centres undefined)
inactive: inhibition [2] 29% | inhibition [3] -2% | outcome [5] | outcome [6] | outcome [7] | outcome [8]
active: growth inhibition [1] 57% | growth inhibition [4] 92%

COC(=O)c1ccc(CC(C)NCC(O)c2cccc3ccccc23)cc1 (centres undefined)
inactive: inhibition [2] 3% | inhibition [3] 4% | outcome [5] | outcome [6] | outcome [7] | outcome [8]
active: growth inhibition [1] 82% | growth inhibition [4] 96%

COC(C(=O)OCCC1CCCN1C)(c1ccccc1)c1ccccc1 (centres undefined)
inactive: growth inhibition [1] 9% | inhibition [2] 6% | inhibition [3] 2% | outcome [5] | outcome [6] | outcome [7] | outcome [8]
active: growth inhibition [4] 98%

CC(Cc1ccc(OCCCCOc2ccccc2)cc1)NCCC1CCCN1C (centres undefined)
active: growth inhibition [1] 98% | inhibition [2] 100% | growth inhibition [4] 99%
inactive: inhibition [3] 3% | outcome [5] | outcome [6] | outcome [7] | outcome [8]

CCCCCCC(CC)c1cc(O)c2c(c1)OC(C)(C)c1ccncc1-2 (centres undefined)
active: growth inhibition [1] 52% | growth inhibition [4] 94%
inactive: inhibition [2] -1% | inhibition [3] -6% | outcome [5] | outcome [6] | outcome [7] | outcome [8]

CC[C@@]1(O)C(=O)OCc2c1cc1n(c2=O)Cc2c-1nc1cc3c(cc1c2CN1CCOCC1)OCO3
inactive: inhibition [3] 4% | outcome [5] | outcome [6] | outcome [7] | outcome [8]
active: growth inhibition [1] 80% | inhibition [2] 81% | growth inhibition [4] 89%

CN1CCC(N(C)c2nccc(N3CCN(Cc4cncn4Cc4ccccc4)CC3)n2)CC1
active: growth inhibition [1] 100% | growth inhibition [4] 100%
inactive: inhibition [2] 15% | inhibition [3] 3% | outcome [5] | outcome [6] | outcome [7] | outcome [8]

O=[N+]([O-])c1ccc(Oc2c(Cl)cc(S(=O)(=O)N3CCC(CN4CCC(c5c[nH]c6ccccc56)CC4)CC3)cc2Cl)c(Cl)c1
inactive: inhibition [2] 43% | inhibition [3] -1% | outcome [5] | outcome [6] | outcome [7] | outcome [8]
active: growth inhibition [1] 83% | growth inhibition [4] 100%
